Calpain2 inh – inhibitors of pig calpain II; purified calpain II, fluorogenic peptide substrate, 30 min; inhibition, % at 16 µM; 220,000 compounds, 0.37% hits; AID 1236;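 active = inhibition above about 50%, limit read from the data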
Mcl1-Noxa inh – Mcl-1/Noxa interaction inhibition; Q07820; TR-FRET Mcl-1/Noxa peptide binding, 2 h; inhibition, % at 21.7 µM; 220,000 compounds, 1.5% hits; AID 1022;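 active = compounds that cut the protein-peptide binding signal by more than 50% relative to plate controls in a single-dose test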;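 also: His-tagged Mcl-1 with rhodamine Noxa BH3 peptide and terbium anti-His antibody; 0% = Mcl-1 plus Noxa peptide wells and 100% = peptide-only wells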
Target sequence (Q07820 whole entry, looked up): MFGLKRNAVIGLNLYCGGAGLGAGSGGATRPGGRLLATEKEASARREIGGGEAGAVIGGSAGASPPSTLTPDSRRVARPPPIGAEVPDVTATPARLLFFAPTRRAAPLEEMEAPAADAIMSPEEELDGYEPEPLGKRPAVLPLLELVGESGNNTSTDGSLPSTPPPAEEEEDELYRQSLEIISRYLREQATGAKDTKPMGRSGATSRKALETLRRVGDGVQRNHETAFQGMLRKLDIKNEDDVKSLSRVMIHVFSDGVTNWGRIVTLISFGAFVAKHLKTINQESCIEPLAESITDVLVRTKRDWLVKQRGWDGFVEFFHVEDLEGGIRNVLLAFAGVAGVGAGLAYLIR
zVAD death inh – blocks zVAD induced death of L929 cells; L929 zVAD necroptosis rescue, ATP luminescence, 24 h; with zVAD 60 µM; 220,000 compounds, 0.38% hits; viability rescue, % at 10 µM;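 active = activation, scaled between plate controls, above about 75%, limit read from the data; inactive = activation under that limit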;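 also: 0% = zVAD with DMSO and 100% = DMSO alone without zVAD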
Bim-Mcl-1 – human Bim-Mcl-1 interaction inhibition; Q07820; Bead-based flow cytometry, Bim peptide-Mcl-1 binding; inhibition, % at 10 µM; 190,000 compounds, 0.1% hits; AID 1009; in the data active = inhibition above about 40%;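 also: 0% = no compound tracer wells and 100% = peptide blocker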
Mcl1 Bid PPI – disrupts binding of human Mcl-1 to Bid peptide; TR-FRET Mcl-1/Bid-Dy647 peptide binding, 1536-well; inhibition, % at 21.7 µM; 220,000 compounds, 0.97% hits; AID 1021;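 active = compounds that cut the binding signal by more than half at the single screening dose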;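 also: His-tagged Mcl-1 with europium anti-His antibody binding Bid BH3 peptide; 0% = Mcl-1 plus peptide wells and 100% = peptide-only wells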
TNF necrop inh – blocks TNF-alpha induced death of Jurkat FADD-/- cells; Jurkat FADD-/- TNF necroptosis rescue, ATP luminescence, 24 h; 0 = TNF only, 100 = no-TNF cells; activation (protection from cell death), % at 10 µM; 220,000 compounds, 0.068% hits;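 active = activation, meaning protection from cell death, of at least 50% relative to plate controls; inactive = activation below 50%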;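 also: necroptosis triggered by 40 ng/mL TNF-alpha added together with compound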
Starred values were filed as active, the others as inactive; / = no result given. A selection: hits, their analogues and other compounds. The true share with any hit is near 2.8%.

SMILES	Calpain2 inh	Mcl1-Noxa inh	zVAD death inh	Bim-Mcl-1	Mcl1 Bid PPI	TNF necrop inh
Cc1ccc(S(=O)(=O)N(C)C)cc1NC(=S)NNC(=O)C1CC1	9	23	0	-5	-13	1
O=C(/C=C/c1ccco1)N1CCc2ccccc21	-29	19	1	0	-31	-8
N#C/C(=C(O)\C=C\c1ccccc1)c1nc2ccccc2[nH]1	-63	67*	1	/	50	1
CC(NC(=O)COC(=O)CCc1ccccc1)c1ccccc1 (centres undefined)	-8	14	1	-3	-5	0
CCN(CC)C(=O)CN(C)S(=O)(=O)c1cccc2nsnc12	-3	-7	1	-1	76*	0
O=C(Nc1ccc2oc(-c3cccnc3)nc2c1)c1ccc([N+](=O)[O-])o1	4	67*	27	0	61*	-13
CC(C)Cn1c(N)c(C(=O)COC(=O)c2cccc(Cl)c2)c(=O)n(C)c1=O	77*	6	1	-2	-1	-1
O=C(COc1cccnc1[N+](=O)[O-])c1ccc(Cl)s1	4	82*	0	/	80*	-19
CCOC(=O)c1cc(C(=O)c2ccccc2O)cn2c(=O)c3c(C)c(C)sc3nc12	-34	10	2	0	-37	-3
Cc1cc(N)ccc1N1CCCC1	-68	83*	1	32	-24	-6
COC(=O)c1sc(Nc2ccccc2)nc1C	4	0	2	0	-29	-3
C#CCOCCOCCOCCNc1nc(N2CCOCC2)nc(N2CCN(C(=O)Cn3cc(CCCN=C(N)N)nn3)CC2)n1	-4	17	6	0	8	1
CCOC(=O)C1CCCN(c2ccc(NC(=O)c3snc4c(=O)[nH]cnc34)cc2)C1 (centres undefined)	-42	63*	0	-3	-60	-1
O=C(/C=C/c1ccco1)Nc1ccc2nn(-c3ccccc3)nc2c1	-126	78*	2	-5	-46	-1
NC(=O)c1sc2nc3c(c(-c4ccco4)c2c1N)CCC3	-7	25	-1	10	-26	-2
Cn1c(=O)nc2n(Cc3ccccc3)c3cccc(Cl)c3cc-2c1=O	-429	36	0	-5	62*	-3
O=C(OC(C(=O)Nc1ccc([N+](=O)[O-])cc1Br)c1ccccc1)c1ccccc1 (centres undefined)	-29	-7	0	1	-38	76*
O=C(CN(C(=O)c1ccc(Cl)cc1Cl)N1C(=O)C2C3C=CC(C3)C2C1=O)c1ccc(F)cc1 (centres undefined)	/	/	-1	/	/	-3
COc1ccc(Nc2nnc(SCC(=O)c3cc(C)n(CC4CCCO4)c3C)s2)cc1 (centres undefined)	-16	17	-1	-3	-32	-2
COc1ccc(C2C(C(=O)Nc3ccc4c(c3)OCCO4)c3ccccc3C(=O)N2C)cc1 (centres undefined)	5	8	0	-1	-18	-1
O=C(CCSc1ccccc1)NC1CCCCCC1	-15	-3	4	0	-8	5
CCC(=O)NC(=S)Nc1ccc(NC(=O)c2cc3ccccc3o2)c(OC)c1	-84	31	61	-2	63*	0
CSc1nnc(SCC#N)s1	31	18	0	/	11	-1
COc1ccc(C(Nc2ccccn2)c2oc(CO)cc(=O)c2O)cc1 (centres undefined)	-2	65*	1	-5	43	1
COc1ccccc1C1C2=C(N=c3s/c(=C/c4cccc(OCC(=O)O)c4)c(=O)n31)c1ccccc1CC2 (centres undefined)	-45	107*	1	-3	82*	2
SMILES	Calpain2 inh	Mcl1-Noxa inh	zVAD death inh	Bim-Mcl-1	Mcl1 Bid PPI	TNF necrop inh
C/C(=N/NC(=O)CNC(=O)c1cccnc1)c1ccc([N+](=O)[O-])cc1	26	73*	2	2	3	-1
O=C(N/N=C/c1ccc2ncccc2c1)c1ccco1	43	52*	1	3	-31	-3
O=C(/C=C/c1ccc(Br)cc1)N1CCN(c2cccc(C(F)(F)F)c2)CC1	35	-4	0	-2	61*	1
Cn1c(=O)cc(OCCCC(=O)Nc2ccccn2)c2ccccc21	17	14	89*	-4	0	6
NC(=O)Cc1ccc(Nc2nnc(-c3ccc(O)cc3)c3ccccc23)cc1	-3	31	4	-6	-4	0
CC(=O)NC(NC(=S)Nc1cccc(Br)c1)C(Cl)(Cl)Cl (centres undefined)	-13	8	1	/	-122	-2
Cc1ccc(Cl)cc1N1CCN(C(=O)CN(c2ccccc2)S(=O)(=O)N(C)C)CC1	2	14	0	-2	-32	1
COc1cc(NC(=S)NC(=O)C(C)C)ccc1NC(=O)c1cc2ccccc2o1	-34	3	20	-2	-23	1
CCC1(C(=O)OC)CCc2c(cc(OC)c3ccccc23)C1=O (centres undefined)	-334	88*	1	/	-1	1
O=C(CN1C(=O)COc2ccc(S(=O)(=O)N3CCOCC3)cc21)NCc1ccccn1	5	1	1	/	-39	1
O=C(Cc1ccc(Nc2nc3ccc(Br)cc3[nH]2)cc1)NCCc1cccs1	40	27	1	-5	-9	-7
O=C(COC(=O)c1cc(=O)[nH]c(=O)[nH]1)Nc1cccc(S(=O)(=O)N2CCCCC2)c1	-7	-17	0	-2	-11	0
c1ccc2c(c1)Nc1nccnc1S2	-17	42	85*	-5	-95	22
Cc1[nH]n(-c2ccc(Cl)c(Cl)c2)c(=O)c1CCO	-23	11	1	0	-73	2
CCn1c2ccccc2c2cc(NC(=O)c3coc(=O)c(Br)c3)ccc21	-29	69*	-1	/	38	-26
Cc1cc(/C=C(/C#N)c2nc3ccccc3[nH]2)c(C)n1-c1cc(C(=O)O)cc(C(=O)O)c1	-60	52*	0	5	-73	-1
CNc1nnc(-c2cc3cc(Cl)ccc3oc2=O)s1	-7	64*	1	-1	13	1
